From PubChem BioAssay (Tox21)
Records with an inconclusive call do not appear. Entries that show only a call come without a potency. The source made the active and inactive calls. The call rests on the fitted dose curve; in most records, active means well fitted activation curve with a large enough effect in the repeat runs; inconclusive means weak or mixed curves; inactive means flat fitted curve, though single readings scatter.

Assay: Caspase-3/7 induction in HepG2 cells by small molecules, qHTS assay (AID 1346978); further: nearly all actives have a fitted effect of over 15% in size
Details: HepG2 caspase-3/7 activation, Caspase-Glo luminescence, 17 h; series mostly up to 92.4 µM
How it was run: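 Wild-type HepG2 cells, 2,000/well, settled 5 hr at 37 C and 5% CO2, then compound-treated for 17 hr; caspase-3/7 activity read by luminescent Caspase-Glo 3/7 after 30 min at room temperature.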

Q: For c1ccc(CCCc2ccncc2)cc1, which Potency is on record?
A: Its Potency is “inactive”.

Q: With CCN(CC)c1ccc(C(=C2C=CC(=[N+](CC)CC)C=C2)c2ccc(S(=O)(=O)O)cc2S(=O)(=O)[O-])cc1 as the molecule, how does the Potency read?
A: The Potency was “inactive”.

Q: Which Potency does the source give for CC(C)(O)CCc1ccccc1 here?
A: Its Potency is “inactive”.

Q: With CC(=O)OCC(C)C as the molecule, how does the Potency read?
A: Its Potency is “inactive”.

Q: For CC(C)(O)c1coc(S(=O)(=O)NC(=O)Nc2c3c(cc4c2CCC4)CCC3)c1, which Potency is on record?
A: Its Potency is “inactive”.

Q: For CCCCCCCCCCCCCCCC(=O)OCC, which Potency is on record?
A: The Potency was “inactive”.

Q: For CN1C(CSCC(F)(F)F)Nc2cc(Cl)c(S(N)(=O)=O)cc2S1(=O)=O (centres undefined), which Potency is on record?
A: Its Potency is “inactive”.

Q: Which Potency does the source give for CC1C(C)(C)C2=C(C(=O)CCC2)C1(C)C (centres undefined) here?
A: The Potency was “inactive”.

Q: Which Potency does the source give for CCCCCCCCCCCCCC(=O)OCC(O)CO (centres undefined) here?
A: Its Potency is “inactive”.

Q: For CC(C)C(O)C(C)(C)CO (centres undefined), which Potency is on record?
A: The Potency was “inactive”.

Q: With Cc1cccc(C)c1NC(=O)c1cc(S(N)(=O)=O)c(Cl)cc1O as the molecule, how does the Potency read?
A: The Potency was “inactive”.

Q: For CC1CCCC(=O)C1=O (centres undefined), which Potency is on record?
A: Its Potency is “inactive”.

Q: For O=C(NS(=O)(=O)/C=C/c1ccccc1)c1ccc(F)cc1Cl, which Potency is on record?
A: The Potency was “inactive”.

Q: With Nc1ccc(F)cc1 as the molecule, how does the Potency read?
A: The Potency was “inactive”.

Q: With CCOc1ncc(F)c(=O)[nH]1 as the molecule, how does the Potency read?
A: The Potency was “inactive”.

Q: With O=S(=O)(O)CO as the molecule, how does the Potency read?
A: The Potency was “inactive”.

Q: Which caspase activation does the source give for CCC(Cl)CC(Cl)C(Cl)C(Cl)C(Cl)C(C)Cl (centres undefined) here?
A: Its caspase activation is -16.4% [at 19 µM] (inactive).

Q: For O=CNNC=O, which Potency is on record?
A: Its Potency is “inactive”.

Q: For CCC(C)(C)C(=O)O, which Potency is on record?
A: The Potency was “inactive”.

Q: For CCOC(=O)C(C)O (centres undefined), which Potency is on record?
A: Its Potency is “inactive”.

Q: Which Potency does the source give for CCC(CO)(CO)CO here?
A: The Potency was “inactive”.

Q: For CCN(Cc1cccc(S(=O)(=O)O)c1)c1ccc(C(=C2C=CC(=[N+](CC)Cc3cccc(S(=O)(=O)O)c3)C=C2)c2ccccc2S(=O)(=O)[O-])cc1, which Potency is on record?
A: Its Potency is “inactive”.

Q: For CCN(CC)c1cccc(O)c1, which Potency is on record?
A: Its Potency is “inactive”.

Q: For CCCCCCC(O)CCCCCCCCCCC(=O)OC (centres undefined), which Potency is on record?
A: The Potency was “inactive”.

Q: For COC(C)(C)OC, which Potency is on record?
A: The Potency was “inactive”.

Q: For CCCCCCCC/C=C/C(=O)O, which Potency is on record?
A: Its Potency is “inactive”.

Q: For O=C(O)CO, which Potency is on record?
A: The Potency was “inactive”.

Q: For CCCCOC(=O)CCCCC(=O)OCCCC, which Potency is on record?
A: The Potency was “inactive”.

Q: With CC(=O)NCCO as the molecule, how does the Potency read?
A: Its Potency is “inactive”.

Q: With CSCC[C@H](NC(=O)[C@H](Cc1c[nH]c2ccccc12)NC(=O)CCNC(=O)OC(C)(C)C)C(=O)N[C@@H](CC(=O)O)C(=O)N[C@@H](Cc1ccccc1)C(N)=O as the molecule, how does the Potency read?
A: Its Potency is “inactive”.

Q: With FC(F)(F)C(F)(F)C(F)(F)C(F)(F)CCI as the molecule, how does the Potency read?
A: The Potency was “inactive”.

Q: Which Potency does the source give for COC1CCC=CO1 (centres undefined) here?
A: Its Potency is “inactive”.

Q: With CCc1ccc(C)cc1 as the molecule, how does the Potency read?
A: The Potency was “inactive”.

Q: For O=C(O)CCS, which Potency is on record?
A: The Potency was “inactive”.

Q: Which Potency does the source give for CC(C)C(=O)OCCOc1ccccc1 here?
A: Its Potency is “inactive”.

Q: For [Cl][Nd]([Cl])[Cl], which Potency is on record?
A: Its Potency is “inactive”.

Q: With NC(=O)CCCCC(N)=O as the molecule, how does the Potency read?
A: Its Potency is “inactive”.

Q: With CC(C)N(C)C as the molecule, how does the Potency read?
A: Its Potency is “inactive”.

Q: With Cc1oc(=O)oc1COC(=O)[C@@H]1N2C(=O)[C@@H](NC(=O)[C@H](N)c3ccccc3)[C@H]2SC1(C)C as the molecule, how does the Potency read?
A: Its Potency is “inactive”.
